The source of these data is PubChem BioAssay (EPA / NIEHS).

More than one record can exist for a structure, and the calls need not agree. Active and inactive are the calls of the source. How the source made its calls: active means hit-call score of the fitted dose curve at least 0.9, where 1 is the maximum; inactive means score below 0.9.

Read-out in this assay: Urokinase-type plasminogen activator receptor (uPAR), PLAUR (gene 5329)
The assay is described as follows: BSK_4H_uPAR: BioMAP Diversity Plus: 4H Assay for Urokinase-type plasminogen activator receptor (uPAR) Biomarker Activity (AID 2283030). The following applies: primary human endothelial cells (HUVEC); actives raise or lower the signal. How it is done:
BSK_4H is a cell-based, multiplexed-readout assay that uses umbilical vein endothelium, a human vascular primary cell, with measurements taken at 24 hours after chemical dosing in a 96-well plate.BSK_4HAR is an assay component measured in the BSK_4H assay. It measures uPAR antibody related to regulation of gene expression using ELISA technology.Data from the assay component BSK_4HAR was analyzed into 1 assay endpoint. This assay endpoint, BSK_4HAR, was analyzed with bidirectional fitting relative to DMSO as the negative control and baseline of activity. Using a type of binding reporter, gain or loss-of-signal activity can be used to understand changes in the signaling as they relate to the gene PLAUR. Furthermore, this assay endpoint can be referred to as a primary readout, because this assay has produced multiple assay endpoints where this one serves a signaling function. To generalize the intended target to other relatable targets, this assay endpoint is annotated to the cytokine intended target family, where the subfamily is plasmogen activator.
The levels of cell surface (or secreted, indicated by the prefix "s") biomarker endpoints were measured by ELISA. Overt cytotoxicity to cells in confluent adherent cultures (all systems other than the BT system) was assessed by measuring total protein levels using sulforhodamine B (SRB) staining in parallel cultures at the time of biomarker measurements, indicated as SRB endpoints. For proliferation assays for adherent cell types, individual cell types are cultured at sub-confluence and relative cell numbers quantified by SRB staining at time points optimized for each system (48 h: 3C and CASM3C systems; 72 h: BT and HDF3CGF systems; 96 h: SAg system). SRB was performed by staining cells with 0.1% SRB after fixation with 10% TCA and reading wells at 560 nm.Viability and proliferation of PBMC (T cells) was quantified by Alamar Blue reduction for the SAg and BT systems. For PBMC viability (referred to as PBMC Cytotoxicity within the assay endpoint names), cells were plated (75,000/well in a 96-well plate) and then chemical samples added for 1 h before addition of activators, SEB and TSST-1 (20 ng/mL final concentration each). Cells were incubated for 90 h. Then, Alamar Blue (20 uL/well) (Invitrogen, Cat DAL1100) was added for 6 h, and the plates were read with a fluorescence microplate reader at 546/580 nm (excitation/emission). For PBMC proliferation, cells were plated and activated as above but incubated for only 16 h prior to addition of Alamar Blue. Plates were read after 6 h.
Take `NNC(=O)c1ccncc1`: the outcome was inactive.
For the compound `O=S1(=O)CCCO1`, the outcome was inactive.
As for `CCCCCCOC(=O)CC(CC(=O)OCCCCCC)(OC(=O)CCC)C(=O)OCCCCCC`, the result was inactive.
The same measure, in the same setting: the same measure for `NC(=O)N1c2ccccc2C=Cc2ccccc21`: “inactive”; for `O=C(O)c1cccc(C[C@@H]2COc3ccc(OCc4nc5cc(F)ccc5s4)cc3[C@@H]2O)c1`: “inactive”.
On to `Cc1nc(-c2ccccn2)ncc1C(=O)Nn1cc(C)c2cc(F)ccc21`, for which the outcome was inactive.
The same measure, in the same setting: under `CCCOc1ccc(S(=O)(=O)N2CCN(CC)CC2)cc1-c1nc2c(CC)n(Cc3ccccn3)nc2c(=O)[nH]1` stands “inactive”; under `CC(C)CCCCCCOC(=O)C1CCCCC1C(=O)OCCCCCCC(C)C` (stereo not given), “inactive”.
With `CCN(CC)C(=S)SSC(=S)N(CC)CC`, the AC50 was 26.4 µM (active).
Regarding `S=P(N1CC1)(N1CC1)N1CC1`, the result was inactive.
Same read-out and setting: under `OCc1c[nH]c2ccccc12` stands “inactive”.
For the compound `CCCCCOC(C)=O`, the outcome was inactive.
On to `OC[C@H]1O[C@@H]2O[C@H]3[C@H](O)[C@@H](O)[C@@H](O[C@H]4[C@H](O)[C@@H](O)[C@@H](O[C@H]5[C@H](O)[C@@H](O)[C@@H](O[C@H]6[C@H](O)[C@@H](O)[C@@H](O[C@H]7[C@H](O)[C@@H](O)[C@@H](O[C@H]1[C@H](O)[C@H]2O)O[C@@H]7CO)O[C@@H]6CO)O[C@@H]5CO)O[C@@H]4CO)O[C@@H]3CO`, for which the result was inactive.
On the same count and under the same terms, under `CC1(C)C(=O)N(Cl)C(=O)N1Cl` stands “inactive”.
For the compound `Cc1ncc([C@@H](CCCCCCc2ccc3c(n2)NCCC3)CC(=O)O)cn1`, the AC50 is 3.97 µM (active).
With `OC(CCl)CCl`, the outcome was inactive.
Regarding `Cc1cccc(O)c1C`, the result was inactive.
The same measure, in the same setting: under `CC(C)c1nnc2ccc(-c3ocnc3-c3cc(F)ccc3F)cn12` stands “inactive”.
As to `CCCCC(CC)C(=O)OCCOCCOCCOC(=O)C(CC)CCCC` (stereo not given), the result was inactive.
Regarding `CCCC(CCC)C(=O)O`, the outcome was inactive.
Still for that read-out and setting: under `O=S(=O)(O)c1ccc(N=Nc2c(O)ccc3cc(S(=O)(=O)O)ccc23)cc1` stands “inactive”; under `c1ccc2ncccc2c1`, “inactive”.
For the compound `OC[C@H]1O[C@@](CO)(O[C@H]2O[C@H](CO)[C@@H](O)[C@H](O)[C@H]2O)[C@@H](O)[C@@H]1O`, the result was inactive.
For the compound `CCCCN1C(=O)[C@@H]([C@H](O)C2CCCCC2)NC(=O)C12CCN(Cc1ccc(Oc3ccc(C(=O)O)cc3)cc1)CC2`, the AC50 was 20 µM (active).
`CCCc1ccccc1`: the outcome was inactive.
Consider `O=C(O)c1cccc(C(=O)O)c1`, for which the result was inactive.
`CC[C@H](C)C(=O)O[C@H]1C[C@H](O)C=C2C=C[C@H](C)[C@H](CC[C@@H](O)C[C@@H](O)CC(=O)O)[C@H]21`: the result was inactive.
As to `Cn1c(=O)c2[nH]cnc2n(C)c1=O`, the outcome was inactive.
As for `OCC(CO)(CO)CO`, the outcome was inactive.
As to `c1ccc2cc3ccccc3cc2c1`, the result was inactive.
Turning to `NC(=O)N(O)[C@@H]1COc2cc(OCc3ccccc3)ccc21`, the outcome was inactive.
Turning to `NCC(F)(F)C(F)(F)C(F)(F)C(F)(F)F`, the result was inactive.
For the compound `FC(F)=C(F)C(F)(F)C(F)(F)C(F)(F)C(F)(F)C(F)(F)C(F)(F)F`, the result was inactive.
For `NC(N)=O`, the outcome was inactive.
Still for that read-out and setting: the same measure for `OCCC(F)(F)C(F)(F)C(F)(F)C(F)(F)F`: “inactive”.
The same measure, in the same setting: the same measure for `FC(F)(F)C(F)(F)C(F)(F)C(F)(F)C(F)(F)C(F)(F)I`: “inactive”.
For `CCn1nc(C)c2c1C(=O)NCC(c1ccc(O)cc1)=N2`, the outcome was inactive.
For the compound `OC(O)(C(F)C(O)(O)C(F)(F)F)C(F)(F)F`, the AC50 is 20.5 µM (active) and the outcome was inactive.
As to `CC(C)C(=O)Nc1ccc([N+](=O)[O-])c(C(F)(F)F)c1`, the outcome was inactive.

By AC50 is commonly meant the concentration giving half of the maximal activity seen.
